Calls of active or inactive are those of the source. Unless noted, no rule for the calls is given here.

Test [1] can be described thus: HepG2 liver cancer cell viability effects, profiling panel, resazurin fluorescence, 24 h, PK04 Diversity Set (AID 1172). Also: test concentration not given here. The following applies: higher = more signal. A general note: Alamar Blue is a resazurin reagent that responds to reducing activity.
Test [2] is described as follows: basal S. cerevisiae growth modulation, no modifier, primary screen, OD600, strain BY4716, 24 h, basal condition (AID 1173). To be noted: OD600, 24 h, higher = more signal, called active from +8 up or from −8 down.
Test [3] in a line: MM1S myeloma cell viability, profiling panel, resazurin fluorescence, basal, 24 h, PK04 Diversity Set (AID 1174). Also: test concentration not given here. To be noted: higher = more signal, called active from +8 up or from −8 down.
Test [4] concerns the target Dihydroorotate dehydrogenase (quinone), mitochondrial (Plasmodium falciparum (isolate 3D7)) (UniProt Q08210). Briefly: PfDHODH enzyme inhibitors, primary screen, biochemical, C-terminal His tag, absorbance 600 nm (AID 1175).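 Also: recombinant parasite enzyme with a five histidine tag at its C terminus; test concentration not given here.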 The following applies: DCIP absorbance 600 nm, higher = more signal, called active from +8 up or from −8 down.
A short description of test [5]: P. aeruginosa biofilm formation inhibitors, primary screen, strain PAO1, LB-PBS medium, absorbance 600 nm (AID 1176). Also: test concentration not given here. To be noted: P. aeruginosa PAO1 growth/biofilm, A600, 12 h; higher = more signal.
A short description of test [6]: S. cerevisiae RM11-1a growth modifiers, primary screen, strain RM11-1a, OD600, basal, 24 h (AID 1177).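 Also: cultures grown under basal conditions with no added stressor; test concentration not given here.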 To be noted: OD600, 24 h, higher = more signal, called active from +8 up or from −8 down.
Test [7] is described as follows: E. coli acrAB mutant growth effects, primary screen, E. coli filamentation inducers, strain DRC39, OD650, 24 h (AID 1178).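 Also: growth measured as culture turbidity by optical density at 650 nm; test concentration not given here.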 To be noted: higher = more signal, called active from +8 up or from −8 down.
A short description of test [8]: E. coli acrAB mutant growth effects, primary screen, E. coli filamentation inducers, strain DRC39, OD650, 48 h (AID 1179).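 Also: screen aims at cell division blockers that make cells filament.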 The following applies: E. coli DRC39 delta-acrAB growth, higher = more signal, called active from +8 up or from −8 down.
The nature of test [9]: RPMI8226 myeloma cell viability, profiling panel, resazurin fluorescence, basal, 24 h, PK04 Diversity Set (AID 1180).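 Also: RPMI8826 multiple myeloma cell line at 5000 cells per well; test concentration not given here.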 To be noted: higher = more signal.
For test [10], the target named is E3 ubiquitin-protein ligase XIAP (Homo sapiens) (UniProt P98170). Briefly: XIAP binders, primary screen, biophysical, small-molecule microarray, fluorescence 635 nm (AID 1181).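 Also: score merges 667 nm emission and signal to noise over triplicate slides.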 To be noted: small-molecule microarray binding, higher = more signal.
Sequence of E3 ubiquitin-protein ligase XIAP (Homo sapiens) (P98170 whole entry, looked up): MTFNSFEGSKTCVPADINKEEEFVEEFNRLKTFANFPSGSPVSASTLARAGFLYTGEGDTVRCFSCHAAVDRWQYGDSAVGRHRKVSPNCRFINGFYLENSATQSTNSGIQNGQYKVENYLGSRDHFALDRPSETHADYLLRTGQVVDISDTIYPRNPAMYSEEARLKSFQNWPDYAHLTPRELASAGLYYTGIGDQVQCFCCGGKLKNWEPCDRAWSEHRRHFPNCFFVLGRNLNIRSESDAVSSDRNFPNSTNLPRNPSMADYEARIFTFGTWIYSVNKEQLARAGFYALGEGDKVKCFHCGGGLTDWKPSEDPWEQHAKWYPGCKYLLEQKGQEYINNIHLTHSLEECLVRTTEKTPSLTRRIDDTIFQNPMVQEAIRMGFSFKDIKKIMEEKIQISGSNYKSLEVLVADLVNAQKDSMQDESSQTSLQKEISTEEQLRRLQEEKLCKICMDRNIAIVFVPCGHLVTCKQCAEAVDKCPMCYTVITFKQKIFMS

Sequence of Dihydroorotate dehydrogenase (quinone), mitochondrial (Plasmodium falciparum (isolate 3D7)) (Q08210 whole entry, looked up): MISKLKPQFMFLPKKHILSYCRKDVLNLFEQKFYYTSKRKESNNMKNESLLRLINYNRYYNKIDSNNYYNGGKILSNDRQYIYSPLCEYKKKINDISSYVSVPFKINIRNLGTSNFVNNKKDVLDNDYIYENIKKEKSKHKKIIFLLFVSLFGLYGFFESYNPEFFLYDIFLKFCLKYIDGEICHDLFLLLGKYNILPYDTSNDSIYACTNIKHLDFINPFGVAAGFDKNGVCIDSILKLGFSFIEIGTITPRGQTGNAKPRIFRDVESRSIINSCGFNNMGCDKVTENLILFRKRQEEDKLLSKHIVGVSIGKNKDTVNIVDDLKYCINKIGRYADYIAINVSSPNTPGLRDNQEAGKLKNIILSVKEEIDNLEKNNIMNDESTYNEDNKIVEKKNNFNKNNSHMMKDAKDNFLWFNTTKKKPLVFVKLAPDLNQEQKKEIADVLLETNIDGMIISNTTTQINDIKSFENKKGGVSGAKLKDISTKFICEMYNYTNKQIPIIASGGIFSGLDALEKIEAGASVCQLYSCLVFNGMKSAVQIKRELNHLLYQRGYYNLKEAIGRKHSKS

Turning to `O=C(NN=C1C[C@@H](O)[C@@H](O)[C@@H]2[C@@H]3C(=O)N(c4cccc(Oc5ccccc5)c4)C(=O)[C@@H]3CC[C@H]12)OCc1ccccc1`, the z-score was 0.615 in test [1]; -0.841 (inactive) in [2]; -0.0525 (inactive) in [3]; -0.708 (inactive) in [5]; -0.474 (inactive) in [6]; 0.578 (inactive) in test [7]. Further, the z-score was 0.514 (inactive) in test [8] and 0.49 in test [9]. For the same molecule, the results for the composite z-score in test [4] and in test [10] were 0.294 (inactive) and -0.141, respectively.

In the case of `C[C@@H]1C=CCC(=O)OC[C@H](C)C(=O)N[C@@H](C)C(=O)OC1`, the z-score in test [1] was 0.29; in [2], 0.128 (inactive); in test [3], 0.617 (inactive); in test [5] it was -0.537 (inactive); in test [6], 0.317 (inactive); in test [7], 0.6 (inactive). In addition, the results for the z-score in test [8] and in [9] were 0.879 (inactive) and 0.361, respectively. Besides, the composite z-score in test [4] was 0.474 (inactive); in test [10], -0.113.

Take `CO[C@H]1COC(=O)[C@@H]2CCCN2C(=O)[C@@H](C)COC(=O)CC=C[C@@H]1C`: the z-score was 0.264 in test [1]; -0.0361 (inactive) in [2]; 0.285 (inactive) in test [3]; -0.725 (inactive) in test [5]; 0.023 (inactive) in test [6]; 0.488 (inactive) in [7]. Besides, the z-score in test [8] was 0.362 (inactive); in [9], 0.0409. The composite z-score in [4] is -1.95 (inactive); in test [10], 0.285.

For `CCCC=C(CCC)[C@@H](NC(=O)c1ccc(-c2ccccc2)cc1)c1ccc(C(=O)OC)cc1`, the z-score in [1] was 0.664; in [2] it was 1.44 (inactive); in test [3], -0.438 (inactive); in test [5], -0.126 (inactive); in [6], 1.23 (inactive); in [7], 0.0519 (inactive). Also, the z-score in test [8] is -0.21 (inactive); in test [9], -0.361. The results for the composite z-score in [4] and in test [10] were 0.407 (inactive) and 0.0512, respectively.

As for `COCCCNC(=O)[C@@]1(CCS(=O)(=O)c2ccccc2)N=C(c2ccc(OCCCO)cc2)O[C@H]1c1ccccc1`, the z-score was 1.62 in [1]; -0.44 (inactive) in test [2]; 0.745 (inactive) in [3]; 0.0963 (inactive) in test [5]; -0.287 (inactive) in test [6]; 1.34 (inactive) in test [7]. The results for the z-score in [8] and in [9] were 0.953 (inactive) and 0.806, respectively. Also, the composite z-score is 0.514 (inactive) in [4] and 0.14 in [10].

Regarding `CCCC[C@H]1OB(O)C[C@H]2C1=C(C)C[C@H]1C(=O)N(C)C(=O)[C@H]12`, the z-score in test [1] is -0.539; in [2] it was -2.09 (inactive); in [3], -0.596 (inactive); in test [5], 0.4 (inactive); in test [6] it was -0.776 (inactive); in [7] it was 0.506 (inactive). Besides, the z-score in test [8] is 0.499 (inactive); in [9], -0.466. Also, the results for the composite z-score in [4] and in [10] were -0.829 (inactive) and -0.256, respectively.

Consider `C=C(CCCC)C(=O)CC[C@@H](OC(C)=O)c1cccc(OCCO)c1`, for which the z-score in [1] is -0.749; in [2] it was -17.8 (active); in [3], -1.01 (inactive); in test [5], 0.367 (inactive); in [6], -19.2 (active); in [7] it was -0.55 (inactive). The values for the z-score in test [8] and in test [9] were -0.528 (inactive) and -1.07, respectively. Besides, the composite z-score in [4] was -3.64 (inactive); in test [10], 0.136.

For `COCCCNC(=O)[C@]1(CCC(=O)OC(C)(C)C)N=C(c2ccc(OCCCO)cc2)O[C@@H]1c1ccccc1N=[N+]=[N-]`, the z-score in [1] was 1.18; in [2], -0.334 (inactive); in [3], -0.637 (inactive); in [5], 0.149 (inactive); in test [6] it was 0.149 (inactive); in test [7], 0.615 (inactive). In addition, the z-score in test [8] is 0.0528 (inactive); in [9], -0.128. For the same molecule, the composite z-score in test [4] was 0.08 (inactive); in [10] it was 0.121.

Consider `COCCOC(=O)N1C(=O)[C@@]2(c3ccccc31)[C@H](C(N)=O)[C@H]1C(=O)O[C@H](c3ccccc3)[C@H](c3ccccc3)N1[C@@H]2c1ccccc1OCCO`, for which the z-score in [1] was -1.23; in test [2] it was 0.225 (inactive); in test [3] it was -2.56 (inactive); in [5], 0.517 (inactive); in test [6], 1.63 (inactive); in [7], 0.201 (inactive). Also, the z-score is -0.158 (inactive) in test [8] and -4.25 in [9]. The results for the composite z-score in test [4] and in test [10] were 0.692 (inactive) and 0.209, respectively.

In the case of `CCOC(=O)[C@H](Cc1ccccc1)NC(=O)CCC1CC(OC(=O)NCc2ccc3c(c2)OCO3)CC2(CCCC(COC(=O)NCc3cccc(C(F)(F)F)c3)O2)O1` (stereo not given in full), the z-score in [1] was -0.302; in test [2], -1.17 (inactive); in test [3] it was 1.12 (inactive); in test [5], -0.813 (inactive); in test [6] it was 0.234 (inactive); in [7], -1.21 (inactive). The z-score in test [8] is -0.793 (inactive); in test [9], 0.352. The composite z-score was -2.76 (inactive) in test [4] and 0.309 in test [10].

Consider `Cc1ccc(S[C@]2(C(=O)NCC(F)(F)F)CC(=O)N(Cc3ccccc3Cl)[C@@H]2c2ccc(CO)cc2I)cc1`, for which the z-score in test [1] was 0.305; in [2], -3.36 (inactive); in test [3], -3.29 (inactive); in test [5] it was 0.0214 (inactive); in [6], -0.54 (inactive); in test [7], 0.357 (inactive). Further, the z-score was 0.465 (inactive) in test [8] and -2.02 in [9]. Moreover, the values for the composite z-score in [4] and in [10] were -0.148 (inactive) and 0.0256, respectively.

As to `CC(C)(C)N1CC=CC23O[C@@H]4C=CCCOC(=O)C4[C@H]2C(=O)N(CCCCCO)[C@@H]3C1=O` (stereo not given in full), the z-score in test [1] is -0.214; in test [2] it was -0.312 (inactive); in test [3] it was 0.287 (inactive); in test [5] it was -0.36 (inactive); in [6], 0.449 (inactive); in test [7], 0.251 (inactive). The z-score was 0.762 (inactive) in [8] and 0.384 in test [9]. The composite z-score was -0.16 (inactive) in [4] and 0.329 in [10].

Regarding `O=C1C2C=CC(C(O)c3ccc([N+](=O)[O-])cc3)N(Nc3ccc([N+](=O)[O-])cc3)C2C(=O)N1c1ccccc1` (stereo not given), the z-score in test [1] was -0.686; in [2] it was 1.61 (inactive); in [3] it was -0.858 (inactive); in test [5] it was 1.64 (inactive); in test [6], 1.44 (inactive); in test [7], -1.3 (inactive). The results for the z-score in test [8] and in test [9] were -1.09 (inactive) and -0.823, respectively. Further, the values for the composite z-score in test [4] and in [10] were 1.2 (inactive) and 0.23, respectively.

For the origin of these results see PubChem BioAssay.
